# Assay results: the supplement of paper PMC10338343
# ± gives the standard deviation.
# System: MILI (PIWIL2) piRISC loaded with L1MC piRNA (26 nt)
# Experiment: pre-steady-state target cleavage rate (min^-1); guide: L1MC piRNA 5'p-UAACUAAAUACUAUGCAAGCUGUAGG; MIWI and MILI are mouse PIWI proteins and EfPiwi is from a freshwater sponge; tags in brackets are library labels; higher = faster piRNA-guided slicing of the target
# Conditions: auxiliary factor: 500 nM mouse GTSF1
# Procedure, shortened: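 At 33 °C in HEPES–potassium acetate buffer, a transcribed, DNA-blocked target RNA library […] was exposed for 0–8 or 0–960 min to 1 nM active affinity-purified piRISC carrying a single synthetic guide, with or without 500 nM GTSF1 partner protein. Uncleaved targets were sequenced and normalised to depth and to weakly complementary targets. With three trials pooled and k3 capped at 0.0001 min^-1, a burst-and-steady-state fit produced the pre-steady-state cleavage rate.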
# 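Also: 1 nM active piRISC with 0.1 nM target library at 33 °C single turnover.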
row,Sequence,pre-steady-state target cleavage rate
1,UCCUCCUACAGGUUGGAUAGUAUUUAGUUA,0.205 ± 0.012
2,UCCUGGUACAGCAUGCAUAGUUUUUAGUUA,0.038 ± 0.015
3,UCCUCCUACAGCUUGGAUAGUAUUUAGUAA,0.208 ± 0.02
4,UCCUGCUUCAGCUUGCAUAGUUUUUAGUUA,0.0646 ± 0.011
5,UCCUGGAACAGAUUGCAUAGUAUUUAGUUA,0.284 ± 0.012
6,UCCUGGAUCAGCUUGCAUAGUAUUUAGUUA [g2:g22:cont:t1A],0.267 ± 0.017
7,UCCUGGAUCAGCAUGCAUAGUAUUAAGUUA,0.24 ± 0.012
8,UCCUGCUACAGCUUGCUUAGUAAUUAGUUA,0.18 ± 0.018
9,UCCUCCUACUCGUUGCAUAGUAUUUAGUAA,0.176 ± 0.024
10,UCCUCCUACAGCUUCCUUAGUAUUUAGUUA,0.216 ± 0.025
11,UCCUGGUAGUGCUUGCAUAGUAUUUAGUUA,0.184 ± 0.018
12,UCCUGGAUCAGCUUGCAUUGUAUUAAGUUA,0.142 ± 0.016
13,UCCUCCUACAGCUUGCAAAGUAUUUAGUAA,0.142 ± 0.016
14,UCCUCCUAGUCCUUGCAUAGUAUUUAGUAA,0.102 ± 0.018
15,UCCUGGAUGAGCUUUCAUAGUAUUUAGUUA,0.15 ± 0.018
16,UCCUGCUACAGCUUGCCUAGUAUUUAGUUA,0.222 ± 0.015
17,UCCUCCAACACCUUGCAUAGUAUUUAGUUA,0.192 ± 0.022
18,UCCUGGAUCAGCUUUCAUAGUAUUUAGUUA,0.204 ± 0.018
19,UCCUCCUACAGCAUGCAUAGUAUUUUGUUA,0.143 ± 0.02
20,UCCUGGAUGUCCUUGCAUAGUAUUAAGUUA,0.116 ± 0.019

row,Sequence,pre-steady-state target cleavage rate
1,UCCUGGAUCAGCUUGGAUAGUAUUUAGUAA,0.166 ± 0.019
2,UCCUGGAUGAGCUAGCAUACUAUUUAGUUA,0.0848 ± 0.017
3,UCCUGCUACAGGUUGGAUAGUAUUUAGUUA,0.204 ± 0.018
4,UCCUGGUACAGCUUGCAAACUAUUUAGUUA,0.0345 ± 0.007
5,UCCUGGUACAGGUUGCAUAGUAUUUAGUAA,0.287 ± 0.04
6,UCCUGGAUGAGCUUGUAUAGUAUUUAGUUA,0.181 ± 0.015
7,UCCUCUUACAGCUUGCAUAGUAUUUAGUUA,0.35 ± 0.015
8,UCCUGGAACAGCUGGCAUAGUAUUUAGUUA,0.17 ± 0.012
9,UCCUCCUACUGCUUGCAUAGUAUUUAGUUA,0.27 ± 0.016
10,UCCUGGAUGUGGUUGCAUAGUAAUUAGUUA,0.162 ± 0.034
11,UCCUCCUACAGCUAGCAAAGUAUUUAGUUA,0.138 ± 0.014
12,UCCUCCUACAGCUUGCGUAGUAUUUAGUUA,0.28 ± 0.015
13,UCCUGGAACAGCCUUGCAUAGUAUUUAGUUA,0.225 ± 0.019
14,UCCUGGAUCUGCAUGCAUAGUAUUUAGUUA,0.209 ± 0.015
15,UCCUGCUACACGAUGCAUAGUAUUUAGUUA,0.241 ± 0.022
16,UCCUGGAUCAGGUUGCAUAGUAUUUAGUAA,0.227 ± 0.016
17,UCCUCCUACAGCUUGCAUAGUAUAUUAGUUA,0.282 ± 0.019
18,UCCUGGAACAACUUGCAUAGUAUUUAGUUA,0.262 ± 0.022
19,UCCUCGUACAGCAUGCAUAGUAUUUAGUUA,0.262 ± 0.015
20,UCCUCCUACAGCUUGGAUAGUAAUUAGUUA,0.25 ± 0.024
